The target of assay [1] is 5'-AMP-activated protein kinase catalytic subunit alpha-2 (Homo sapiens) (UniProt P54646). The note with it: at 1 µM.
Assay [2] addresses T1, NUAK family SNF1-like kinase 1 (Homo sapiens) (UniProt O60285).
T1 sequence (whole entry): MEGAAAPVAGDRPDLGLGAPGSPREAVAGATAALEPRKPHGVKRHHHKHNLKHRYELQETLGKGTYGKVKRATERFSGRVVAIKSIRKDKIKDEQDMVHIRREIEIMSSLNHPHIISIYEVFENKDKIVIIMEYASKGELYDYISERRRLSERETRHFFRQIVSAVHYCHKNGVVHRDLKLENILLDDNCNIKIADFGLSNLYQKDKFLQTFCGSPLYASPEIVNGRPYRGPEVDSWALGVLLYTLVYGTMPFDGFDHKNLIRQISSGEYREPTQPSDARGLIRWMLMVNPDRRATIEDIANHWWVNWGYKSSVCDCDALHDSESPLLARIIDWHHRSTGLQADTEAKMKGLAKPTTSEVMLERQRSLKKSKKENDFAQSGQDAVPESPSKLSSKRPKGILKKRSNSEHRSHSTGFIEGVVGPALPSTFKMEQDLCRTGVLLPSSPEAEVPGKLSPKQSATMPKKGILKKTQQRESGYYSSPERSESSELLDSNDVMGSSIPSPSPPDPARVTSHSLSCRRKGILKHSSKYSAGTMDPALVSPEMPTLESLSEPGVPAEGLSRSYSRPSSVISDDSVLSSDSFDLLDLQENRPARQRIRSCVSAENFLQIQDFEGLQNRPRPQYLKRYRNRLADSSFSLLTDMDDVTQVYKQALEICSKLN
The note with it: at 0.1 µM.

The target in assay [3] is T1, NUAK family SNF1-like kinase 1 (Homo sapiens). The note with it: at 1 µM.
Assay [4] has as its target T2, Serine/threonine-protein kinase BRSK1 (Homo sapiens) (UniProt Q8TDC3).
T2 sequence (whole entry): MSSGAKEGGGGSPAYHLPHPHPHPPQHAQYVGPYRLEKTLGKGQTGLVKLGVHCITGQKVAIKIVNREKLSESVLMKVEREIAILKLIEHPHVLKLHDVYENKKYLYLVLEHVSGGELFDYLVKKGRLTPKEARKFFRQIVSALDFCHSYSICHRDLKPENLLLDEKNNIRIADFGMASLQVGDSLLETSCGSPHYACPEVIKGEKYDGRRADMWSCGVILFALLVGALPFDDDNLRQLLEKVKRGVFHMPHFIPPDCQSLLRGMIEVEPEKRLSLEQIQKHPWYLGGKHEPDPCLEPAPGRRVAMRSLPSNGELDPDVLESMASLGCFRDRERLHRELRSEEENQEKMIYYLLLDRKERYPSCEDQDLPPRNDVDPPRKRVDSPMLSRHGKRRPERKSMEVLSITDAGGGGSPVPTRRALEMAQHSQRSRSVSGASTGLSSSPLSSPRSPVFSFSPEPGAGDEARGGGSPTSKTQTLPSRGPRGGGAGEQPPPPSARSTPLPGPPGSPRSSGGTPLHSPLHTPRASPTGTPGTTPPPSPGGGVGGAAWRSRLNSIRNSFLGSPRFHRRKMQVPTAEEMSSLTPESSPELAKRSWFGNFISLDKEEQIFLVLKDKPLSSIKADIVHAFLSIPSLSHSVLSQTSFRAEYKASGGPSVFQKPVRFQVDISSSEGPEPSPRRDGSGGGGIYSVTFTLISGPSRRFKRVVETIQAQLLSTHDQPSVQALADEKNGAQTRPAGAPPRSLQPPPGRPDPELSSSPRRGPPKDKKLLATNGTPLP
The note with it: at 0.1 µM.

Assay [5] deals with T2, Serine/threonine-protein kinase BRSK1 (Homo sapiens). The note with it: at 1 µM.
In assay [6] the target is T3, Serine/threonine-protein kinase BRSK2 (Homo sapiens) (UniProt Q8IWQ3).
T3 sequence (whole entry): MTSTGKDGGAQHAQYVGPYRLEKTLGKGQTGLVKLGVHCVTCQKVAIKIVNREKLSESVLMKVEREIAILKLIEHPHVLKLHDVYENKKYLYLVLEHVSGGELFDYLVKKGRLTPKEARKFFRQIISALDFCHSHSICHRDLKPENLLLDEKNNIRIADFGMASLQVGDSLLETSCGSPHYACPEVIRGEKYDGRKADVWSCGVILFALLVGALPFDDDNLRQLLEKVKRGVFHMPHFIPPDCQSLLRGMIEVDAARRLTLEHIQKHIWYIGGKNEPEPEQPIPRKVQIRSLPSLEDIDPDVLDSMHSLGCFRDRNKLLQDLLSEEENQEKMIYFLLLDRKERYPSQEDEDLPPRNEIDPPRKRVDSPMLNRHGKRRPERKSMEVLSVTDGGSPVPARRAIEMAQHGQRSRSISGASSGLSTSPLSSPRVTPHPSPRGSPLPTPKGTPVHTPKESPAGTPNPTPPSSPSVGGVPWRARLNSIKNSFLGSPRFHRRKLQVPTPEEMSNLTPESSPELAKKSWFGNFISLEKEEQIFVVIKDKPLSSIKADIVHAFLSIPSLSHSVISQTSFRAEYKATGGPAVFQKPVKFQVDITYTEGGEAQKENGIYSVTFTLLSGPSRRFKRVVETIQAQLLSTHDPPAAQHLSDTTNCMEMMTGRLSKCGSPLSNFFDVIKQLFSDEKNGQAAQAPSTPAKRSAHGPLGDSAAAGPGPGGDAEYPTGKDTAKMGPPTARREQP
As to conditions: at 0.1 µM.

Assay [7] addresses T3, Serine/threonine-protein kinase BRSK2 (Homo sapiens). The note with it: at 1 µM.
Assay [8] deals with Calcium/calmodulin-dependent protein kinase type 1D (Homo sapiens) (UniProt Q8IU85). The note with it: at 0.1 µM.
Assay [9] shares this target. As to conditions: at 1 µM.
Assay [10] concerns the target Calcium/calmodulin-dependent protein kinase type II subunit alpha (Homo sapiens) (UniProt Q9UQM7). The note with it: at 0.1 µM.
Assay [11] has the same target. As to conditions: at 1 µM.
Assay [12] concerns the target Calcium/calmodulin-dependent protein kinase type II subunit delta (Homo sapiens) (UniProt Q13557). As to conditions: at 0.1 µM.
For assay [13] the target is unchanged. The note with it: at 1 µM.
Assay [14] addresses T4, Calcium/calmodulin-dependent protein kinase type IV (Homo sapiens) (UniProt Q16566).
T4 sequence (whole entry): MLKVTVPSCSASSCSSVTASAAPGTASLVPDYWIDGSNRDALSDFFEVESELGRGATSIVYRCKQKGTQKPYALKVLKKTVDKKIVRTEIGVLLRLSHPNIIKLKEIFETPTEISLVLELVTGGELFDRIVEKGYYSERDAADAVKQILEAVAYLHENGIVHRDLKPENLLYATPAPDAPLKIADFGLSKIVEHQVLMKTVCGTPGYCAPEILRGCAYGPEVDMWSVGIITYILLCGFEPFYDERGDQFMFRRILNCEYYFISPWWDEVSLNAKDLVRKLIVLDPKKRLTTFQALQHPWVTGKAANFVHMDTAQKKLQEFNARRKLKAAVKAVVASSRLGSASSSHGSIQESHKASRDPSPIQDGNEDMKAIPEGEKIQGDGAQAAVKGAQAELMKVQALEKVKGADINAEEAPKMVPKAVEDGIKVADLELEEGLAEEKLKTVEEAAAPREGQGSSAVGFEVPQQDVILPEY
As to conditions: at 0.1 µM.

Assay [15] concerns the target T4, Calcium/calmodulin-dependent protein kinase type IV (Homo sapiens). As to conditions: at 1 µM.
In assay [16] the target is T5, Serine/threonine-protein kinase Chk1 (Homo sapiens) (UniProt O14757).
T5 sequence (whole entry): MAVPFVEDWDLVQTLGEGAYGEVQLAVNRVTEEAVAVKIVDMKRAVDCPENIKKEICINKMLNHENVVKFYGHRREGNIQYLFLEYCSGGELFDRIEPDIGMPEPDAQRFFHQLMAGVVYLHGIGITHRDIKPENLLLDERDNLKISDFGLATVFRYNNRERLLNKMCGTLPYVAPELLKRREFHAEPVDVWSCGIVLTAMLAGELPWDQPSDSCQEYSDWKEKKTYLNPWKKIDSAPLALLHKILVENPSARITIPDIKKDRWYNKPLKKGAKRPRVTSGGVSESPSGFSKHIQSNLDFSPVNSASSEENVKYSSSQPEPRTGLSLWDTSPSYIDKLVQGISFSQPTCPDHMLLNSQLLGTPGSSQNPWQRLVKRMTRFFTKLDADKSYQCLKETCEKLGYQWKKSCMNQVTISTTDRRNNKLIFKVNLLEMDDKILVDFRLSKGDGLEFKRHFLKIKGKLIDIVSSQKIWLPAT
The note with it: at 0.1 µM.

The target in assay [17] is T5, Serine/threonine-protein kinase Chk1 (Homo sapiens). As to conditions: at 1 µM.
In assay [18] the target is Serine/threonine-protein kinase Chk2 (Homo sapiens) (UniProt O96017). The note with it: at 0.1 µM.
Assay [19] has the same target. The note with it: at 1 µM.
In assay [20] the target is Death-associated protein kinase 1 (Homo sapiens) (UniProt P53355). The note with it: at 0.1 µM.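 Further: reported figure is the mean inhibition of DAPK1.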

Experimental findings from ChEMBL document CHEMBL1961873, “Compounds: GSK PKIS; Assays: Nanosyn kinase panel” (2012) are described below.

The term inhibition denotes the relative decrease from the control value, in per cent.

SMILES strings stand for the structures.

Chain of Calcium/calmodulin-dependent protein kinase type II subunit alpha (Homo sapiens) (Q9UQM7 whole entry): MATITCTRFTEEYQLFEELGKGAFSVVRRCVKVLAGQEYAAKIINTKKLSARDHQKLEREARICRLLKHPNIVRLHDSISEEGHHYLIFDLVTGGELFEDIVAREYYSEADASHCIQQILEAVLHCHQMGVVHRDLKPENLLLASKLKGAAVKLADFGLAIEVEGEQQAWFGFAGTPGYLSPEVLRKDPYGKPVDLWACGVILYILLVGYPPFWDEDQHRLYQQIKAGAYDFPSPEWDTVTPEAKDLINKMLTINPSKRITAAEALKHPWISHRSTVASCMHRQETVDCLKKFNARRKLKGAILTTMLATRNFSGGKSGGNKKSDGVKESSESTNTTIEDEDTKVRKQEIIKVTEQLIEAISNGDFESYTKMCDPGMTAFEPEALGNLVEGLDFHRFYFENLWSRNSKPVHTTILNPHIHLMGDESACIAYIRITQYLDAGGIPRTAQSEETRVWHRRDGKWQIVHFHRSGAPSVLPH
Chain of Death-associated protein kinase 1 (Homo sapiens) (P53355 whole entry, looked up): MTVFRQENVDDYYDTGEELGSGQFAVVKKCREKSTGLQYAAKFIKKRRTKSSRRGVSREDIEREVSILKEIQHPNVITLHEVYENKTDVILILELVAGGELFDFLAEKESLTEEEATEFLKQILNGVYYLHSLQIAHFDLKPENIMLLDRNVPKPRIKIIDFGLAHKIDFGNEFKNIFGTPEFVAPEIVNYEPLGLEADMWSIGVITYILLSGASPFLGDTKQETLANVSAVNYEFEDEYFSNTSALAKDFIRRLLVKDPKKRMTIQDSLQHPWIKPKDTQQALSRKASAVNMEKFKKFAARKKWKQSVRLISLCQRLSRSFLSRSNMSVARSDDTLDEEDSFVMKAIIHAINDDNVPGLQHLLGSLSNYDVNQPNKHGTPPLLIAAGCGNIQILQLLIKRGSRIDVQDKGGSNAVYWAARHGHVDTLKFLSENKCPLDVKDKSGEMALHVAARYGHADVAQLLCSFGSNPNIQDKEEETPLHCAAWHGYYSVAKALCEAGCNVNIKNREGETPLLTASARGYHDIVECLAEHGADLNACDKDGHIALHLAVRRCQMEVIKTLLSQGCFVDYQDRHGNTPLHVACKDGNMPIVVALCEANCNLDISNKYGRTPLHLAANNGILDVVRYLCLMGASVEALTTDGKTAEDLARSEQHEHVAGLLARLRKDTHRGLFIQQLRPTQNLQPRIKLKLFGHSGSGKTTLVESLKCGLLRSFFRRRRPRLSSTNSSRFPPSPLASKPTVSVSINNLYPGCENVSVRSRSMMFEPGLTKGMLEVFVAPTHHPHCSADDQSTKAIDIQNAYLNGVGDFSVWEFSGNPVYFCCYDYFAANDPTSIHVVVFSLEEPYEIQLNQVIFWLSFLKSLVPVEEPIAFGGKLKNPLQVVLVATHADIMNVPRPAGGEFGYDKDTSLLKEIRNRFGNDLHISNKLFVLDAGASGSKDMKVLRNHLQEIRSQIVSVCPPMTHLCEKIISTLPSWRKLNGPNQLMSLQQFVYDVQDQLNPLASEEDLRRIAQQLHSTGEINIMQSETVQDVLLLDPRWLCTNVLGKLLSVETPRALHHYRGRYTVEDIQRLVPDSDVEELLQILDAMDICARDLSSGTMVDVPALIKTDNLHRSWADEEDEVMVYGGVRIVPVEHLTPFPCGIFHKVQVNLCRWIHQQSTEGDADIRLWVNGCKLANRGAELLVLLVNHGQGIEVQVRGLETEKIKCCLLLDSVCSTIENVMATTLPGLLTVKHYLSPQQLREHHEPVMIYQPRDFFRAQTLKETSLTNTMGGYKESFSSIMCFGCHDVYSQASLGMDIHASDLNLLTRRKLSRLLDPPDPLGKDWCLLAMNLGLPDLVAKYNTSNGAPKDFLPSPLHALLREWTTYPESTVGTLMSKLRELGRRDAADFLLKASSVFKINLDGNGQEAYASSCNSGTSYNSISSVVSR
Chain of Calcium/calmodulin-dependent protein kinase type 1D (Homo sapiens) (Q8IU85 whole entry, looked up): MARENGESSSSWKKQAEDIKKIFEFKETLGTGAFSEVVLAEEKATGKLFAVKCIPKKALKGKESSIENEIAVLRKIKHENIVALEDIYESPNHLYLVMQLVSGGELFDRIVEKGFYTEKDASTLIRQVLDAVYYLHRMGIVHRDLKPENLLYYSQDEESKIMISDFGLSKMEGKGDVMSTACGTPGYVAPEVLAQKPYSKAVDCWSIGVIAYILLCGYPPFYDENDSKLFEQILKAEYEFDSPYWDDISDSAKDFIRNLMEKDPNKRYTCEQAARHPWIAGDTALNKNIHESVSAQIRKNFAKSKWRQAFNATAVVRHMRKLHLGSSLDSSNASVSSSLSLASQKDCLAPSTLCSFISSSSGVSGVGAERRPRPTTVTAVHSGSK
Chain of 5'-AMP-activated protein kinase catalytic subunit alpha-2 (Homo sapiens) (P54646 whole entry, looked up): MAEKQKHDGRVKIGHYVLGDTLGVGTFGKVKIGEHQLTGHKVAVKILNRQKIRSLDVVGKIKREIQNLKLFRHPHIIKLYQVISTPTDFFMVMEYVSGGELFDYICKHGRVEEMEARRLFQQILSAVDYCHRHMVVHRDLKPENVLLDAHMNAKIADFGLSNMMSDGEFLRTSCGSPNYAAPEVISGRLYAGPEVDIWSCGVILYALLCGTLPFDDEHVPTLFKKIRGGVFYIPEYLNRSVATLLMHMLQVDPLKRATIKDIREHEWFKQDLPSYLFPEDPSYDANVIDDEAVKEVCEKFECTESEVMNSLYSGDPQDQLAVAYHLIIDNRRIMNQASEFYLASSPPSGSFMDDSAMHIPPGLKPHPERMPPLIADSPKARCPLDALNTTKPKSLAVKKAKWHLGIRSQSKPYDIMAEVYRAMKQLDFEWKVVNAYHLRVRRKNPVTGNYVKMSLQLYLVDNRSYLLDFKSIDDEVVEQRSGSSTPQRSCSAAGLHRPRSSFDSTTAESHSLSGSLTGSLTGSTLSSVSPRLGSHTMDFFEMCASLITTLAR
Chain of Calcium/calmodulin-dependent protein kinase type II subunit delta (Homo sapiens) (Q13557 whole entry): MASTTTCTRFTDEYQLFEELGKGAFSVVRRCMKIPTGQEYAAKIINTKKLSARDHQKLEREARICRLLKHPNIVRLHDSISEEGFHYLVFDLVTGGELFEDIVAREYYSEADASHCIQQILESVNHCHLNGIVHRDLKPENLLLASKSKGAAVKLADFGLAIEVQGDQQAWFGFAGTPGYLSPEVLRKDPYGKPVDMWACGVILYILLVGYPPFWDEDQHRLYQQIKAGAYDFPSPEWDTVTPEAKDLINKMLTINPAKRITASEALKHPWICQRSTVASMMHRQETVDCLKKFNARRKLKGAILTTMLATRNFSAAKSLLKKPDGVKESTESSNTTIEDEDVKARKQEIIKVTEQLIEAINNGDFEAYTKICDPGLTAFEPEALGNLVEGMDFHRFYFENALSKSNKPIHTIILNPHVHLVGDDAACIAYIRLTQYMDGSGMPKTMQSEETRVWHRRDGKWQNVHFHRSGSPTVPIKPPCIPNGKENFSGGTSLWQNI
Chain of Serine/threonine-protein kinase Chk2 (Homo sapiens) (O96017 whole entry): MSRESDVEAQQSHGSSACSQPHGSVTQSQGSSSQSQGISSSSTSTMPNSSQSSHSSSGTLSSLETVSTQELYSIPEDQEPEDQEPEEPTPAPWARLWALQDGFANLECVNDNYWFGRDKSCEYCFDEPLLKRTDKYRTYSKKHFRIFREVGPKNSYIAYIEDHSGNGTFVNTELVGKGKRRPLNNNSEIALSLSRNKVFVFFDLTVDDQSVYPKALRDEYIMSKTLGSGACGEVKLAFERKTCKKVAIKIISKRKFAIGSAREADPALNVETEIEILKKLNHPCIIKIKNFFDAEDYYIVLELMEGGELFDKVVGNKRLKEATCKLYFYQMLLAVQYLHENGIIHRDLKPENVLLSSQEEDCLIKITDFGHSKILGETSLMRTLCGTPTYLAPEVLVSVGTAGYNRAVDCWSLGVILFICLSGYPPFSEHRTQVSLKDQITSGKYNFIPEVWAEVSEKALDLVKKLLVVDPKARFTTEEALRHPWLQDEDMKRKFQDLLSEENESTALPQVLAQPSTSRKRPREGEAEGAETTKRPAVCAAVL

Turning to `O=C(Nc1n[nH]c2nc(-c3ccco3)ccc12)C1CC1`, the inhibition amounted to 3.94% in [1]; 0.19% in [2]; 2.78% in [3]; 0.98% in [4]; 3.49% in [5]; 0.55% in assay [6]. For the same compound, the inhibition is 4.63% in assay [7]; 0.8% in assay [8]; 2.1% in [9]; 1.71% in assay [10]; 1.36% in assay [11]; 2.25% in [12]. The inhibition in assay [13] stood at 2.34%; in [14], 2.75%; in assay [15], 3.02%; in [16], 1.37%; in [17] it was 8.39%; in assay [18], 4.66%. Moreover, the inhibition in [19] turned out to be 6.05%; in assay [20] it was 7.38%.
Turning to `COc1cccc(/C=N/Nc2ncnc3c2cnn3-c2cccc(OC)c2)c1`, the inhibition was 2.83% in [1]; 1.95% in [2]; 3.7% in assay [3]; 0.47% in assay [4]; -0.97% in assay [5]; 1.04% in [6]. Further, the inhibition in assay [7] is 2.41%; in [8], -0.14%; in assay [9], 0.89%; in [10], 0.99%; in assay [11], 1.28%; in assay [12], 3.36%. Moreover, the inhibition in assay [13] is 6.18%; in assay [14], -0.53%; in assay [15], 0.8%; in assay [16], -0.79%; in [17] it was -1.62%; in assay [18] it was 3.83%. The inhibition is 4.99% in assay [19] and -0.06% in assay [20].
For `Cc1ccc(C(=O)NC(C)C)cc1-c1ccc(C(=O)NCC2CC2)cc1`, the inhibition in [1] is -5.48%; in assay [2], 3.9%; in assay [3] it was 3.92%; in [4], 1.12%; in [5], -1.28%; in assay [6], 0.51%. Also, the inhibition in [7] was 1.61%; in assay [8], -1.04%; in assay [9], 0.57%; in [10] it was -4.62%; in assay [11], -3.85%; in [12] it was -3.04%. Moreover, the inhibition in assay [13] is -1.11%; in [14], -0.94%; in assay [15], -2.57%; in [16], -1.72%; in [17], -3.38%; in assay [18], -3.25%. Further, the inhibition in assay [19] is -2.4%; in [20], -2.08%.
Take `C/C(Nc1ccc(S(N)(=O)=O)cc1)=C1/C(=O)Nc2ccccc21`: the inhibition in [1] was determined as 4.96%; in [2], 6.3%; in assay [3] it was 34%; in assay [4], 1.67%; in [5], 18.9%; in assay [6], 4.55%. Also, the inhibition in assay [7] is 31.1%; in assay [8], -0.31%; in assay [9] it was -0.55%; in [10] it was -4.87%; in [11], -2.07%; in assay [12] it was -2.27%. Also, the inhibition in [13] is 3.2%; in [14] it was -2.35%; in assay [15], -0.89%; in assay [16], 4.5%; in assay [17], 10.1%; in [18] it was -0.44%. Further, the inhibition in assay [19] was determined as 14.5%; in assay [20], 1.47%.
Consider `NS(=O)(=O)c1ccc(N/N=C2\C(=O)Nc3ccc(C(=O)NCCCn4ccnc4)cc32)cc1`, for which the inhibition turned out to be 26.3% in assay [1]; 19.4% in assay [2]; 66.4% in assay [3]; 4.96% in [4]; 31.2% in assay [5]; 8.96% in [6]. In addition, the inhibition in [7] was found to be 46%; in [8] it was 0.1%; in [9], 2.23%; in [10], 3.04%; in assay [11] it was 4.11%; in assay [12] it was 2.56%. Also, the inhibition in assay [13] is 8.04%; in assay [14], -1.35%; in [15], -4.25%; in assay [16] it was 10.4%; in [17] it was 19.3%; in assay [18] it was 10.6%. Further, the results for the inhibition in assay [19] and in assay [20] were 19% and 11.1%, respectively.
Consider `Nc1nccc(-c2c(-c3ccc(F)cc3)ncn2C2CCC(O)CC2)n1` (stereo not given), for which the inhibition in assay [1] was -1.6%; in [2] it was 9.02%; in [3] it was 39.9%; in [4], 0.33%; in [5], 1.44%; in assay [6], 1.13%. Besides, the inhibition in [7] was 1.19%; in assay [8], -2.47%; in [9], -0.75%; in [10], -3.31%; in assay [11], -3.25%; in assay [12] it was -1.92%. The inhibition in assay [13] was 1.53%; in assay [14] it was 9.35%; in assay [15] it was -0.1%; in [16], -3.08%; in assay [17], 0.13%; in [18] it was -1.95%. Further, the values for the inhibition in assay [19] and in [20] were -1.72% and -1.1%, respectively.
